# From PubChem BioAssay (NCATS)
# Values joined by “and” are separate entries in the source; they are usually repeats but may differ in a detail not shown here. Identical values can stand only once. Results filed as inconclusive are left out. Active and inactive are the calls of the source. The call rests on the fitted dose curve.
# Assay: qHTS Assay for Lipid Storage Modulators (AID 1519); on activity change, negative = inhibition: on the % scale 0 is the no-effect control and ±100 the full control effect
# Settings: Drosophila S3 cells, BODIPY lipid droplet/cell ratio, laser cytometry, cells loaded with oleic acid
# Text: NIH Molecular Libraries Probe Production Centers Network [MLPCN]
# NIH Chemical Genomics Center [NCGC]
# Assay Submitter (PI): Beller, Mathias; Max-Planck-Institut fur Biophysikalische Chemie
# NCGC Assay Overview: Storing lipids as a reservoir for energy or the anabolism of elementary metabolites is a common feature of probably all cells and is conserved from bacteria to humans. The universal cellular lipid storage organelle is the so-called lipid storage droplet (LD). Although ubiquitous, LDs share a simple structure composed of a hydrophobic core that harbors the storage lipids, which is shielded by a droplet-specific phospholipid monolayer to which proteins are attached. The current model of LD biogenesis involves an incorporation of the lipid core into the membrane leaflets of the endoplasmic reticulum (ER) followed by a subsequent budding-like maturation of a LD, which ultimately pinches off. Once released, LD volume can increase by localized lipogenesis or fusion of existing droplets. Storage lipids are re-mobilized enzymatically by lipase activity. Lipase regulation in the adipocyte is heavily studied and involves multiple components including catecholamine signaling, the LD-associated proteins Perilipin and comparative gene identification-58 (CGI-58) and at least two lipases named hormone sensitive lipase (HSL) and adipocyte triglyceride lipase (ATGL). LD regulation outside of the adipocyte is poorly understood and only few components are known. However, there is an urgent need to learn more about ectopic fat depots as mislocalized storage of lipids, for example in the liver or muscle, is an eminent health problem associated with insulin resistance or the metabolic syndrome. We developed a laser-scanning cytometer assay to enable 1,536-well screening and combined the results of the small molecules screen with an RNAi database based on lipid storage.
# NCGC Assay Protocol Summary:
# We dispensed 4 uL of cells at 1.25 x 10^6 cells/mL into LoBase Aurora COC 1,536-well plates (black walled, clear bottom) with a bottle-valve solenoid-based dispenser (Aurora) to obtain 5,000 cells/well. Triacsin C (Sigma-Aldrich T-4540), an inhibitor of long-chain fatty acyl CoA synthetase that blocks synthesis of triglycerides, was used as a positive control for lipid under-storage. A total of 23 nL of compound solution of different concentrations were transferred to the assay plates using a Kalypsys pin tool equipped with a 1,536-pin array containing 10-nL slotted pins (FP1S10, 0.457-mm diameter, 50.8 mm long; V&P Scientific). One microliter of oleic acid (400 uM) was added, and the plate was lidded with stainless steel rubber gasket lined lids containing pinholes. […] Fluorescence was detected by excitation of the fluorophores with a 488-nm laser on an Acumen Explorer (TTP Lab Tech). The total intensity in channel 1 (500-530 nm) reflected lipid droplet accumulation. […] The ratio of the total intensity in PMT channel 1 over total intensity of channel 3 was also calculated. Percent activity was computed relative to an internal control (100% inhibited lipid droplet deposition due to the presence of 20 uM Triacsin C), which was added to 32 wells/plate.
# [1] = measured here: cell count channel max response
# [2] = measured here: lipid channel max response
SMILES,"activity change, negative = inhibition (at 25.7 µM (top of the series))",max response [1],max response [2],"activity change, negative = inhibition (at 57.5 µM (top of the series))"
O=C(O)c1ccccc1OP(=O)(O)O,1.48% (inactive),3.1%,4.99%,–
CC(=O)NS(=O)(=O)c1ccc(N)cc1,-1.25% (inactive),0.487% and 9.27%,-1.3% and 19.7%,7% (inactive)
CCCNC(C)(C)COC(=O)c1ccccc1,-1.27% (inactive),-4.93%,-6.33%,–
CCS(=O)(=O)CCn1c([N+](=O)[O-])cnc1C,-0.644% (inactive),-6.2% and 14.4%,-8.29% and 29%,8.24% (inactive)
Cn1c(=O)c2c(ncn2CCO)n(C)c1=O,-0.0249% (inactive),7.29% and 18.9%,6.36% and 16.1%,6.15% (inactive)
CCOC(=O)[C@H](CCc1ccccc1)N[C@@H](C)C(=O)N1CCC[C@H]1C(=O)O,0.997% (inactive),-1.26%,0.539%,–
CC(=O)N[C@@H](CC(C)C)C(=O)O,-0.448% (inactive),-13.9%,-14.5%,–
Cn1c([N+](=O)[O-])cnc1COC(N)=O,1.17% (inactive),-1.45% and 4.32%,-3% and 14.5%,7.17% (inactive)
CC(=O)NCc1c(I)c(NC(C)=O)c(I)c(C(=O)O)c1I,–,17.6%,37%,14.5% (inactive)
COc1ccccc1OCC(O)CO (stereo not given),–,-0.08%,10.1%,8.3% (inactive)
NC(=O)NC1NC(=O)NC1=O (stereo not given),–,2.56%,9.47%,4.87% (inactive)
C=CCSCC1Nc2cc(Cl)c(S(N)(=O)=O)cc2S(=O)(=O)N1 (stereo not given),–,6.41%,6.24%,8.24% (inactive)
